In the library only some 17% were active in any assay of this set; here they are far more common.
ClpP mod = qHTS Assay for Activators of ClpP | purified B. subtilis ClpP, FRET peptide cleavage, 20 min | Potency, µM (top dose mostly 57.5 µM), for the others: top-dose activity change, negative = active | hit rate 1.9% among 340,000; active = well fitted falling curve with a large enough effect; inconclusive = small, poorly fitted or top-dose-only effect; inactive = no such curve, though single readings can be large or run the other way; note: the source files actives as falling curves though it sought activators and does not explain the sign; nearly all actives have a fitted effect of over 65% in size
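FRET quenching reversal measured ClpP activation: 10 microg/mL B. subtilis ClpP at pH 8 with the FRET-FV decapeptide, read at 430 nm after 320 nm excitation. The 20-min minus 0-min signal was scaled between DMSO/no-enzyme wells and ADEP (5.8 microM final).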
TDP1 cell CPT = qHTS for Inhibitors of human tyrosyl-DNA phosphodiesterase 1 (TDP1): qHTS in cells in presence of CPT; chicken DT40 Tdp1-/-;hTDP1 cells + 20 nM CPT, ATP luminescence, 48 h; Potency, µM (highest dose often 46.2 µM), inactives show at the top dose activity change, negative = growth inhibition, most hits filed as inhibitors; hit rate 12% among 420,000; note: % is set by controls: 0 for no effect and ±100 for the full control effect; nearly all actives have a fitted effect of over 55% in size
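Cell growth measured by CellTiter-Glo luminescence after a minimum 48 h, 37 C compound exposure with 20 nM CPT in Tdp1-knockout DT40 cells stably expressing hTDP1, seeded 400/well; qHTS titration format.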
DT40 TDP1 no CPT = qHTS for Inhibitors of human tyrosyl-DNA phosphodiesterase 1 (TDP1): qHTS in cells in absence of CPT | DT40 Tdp1-/- hTDP1 cells, no CPT, ATP luminescence, 48 h | Potency, µM (series often up to 46.2 µM), for the others: top-dose activity change, negative = growth inhibition, hits mostly inhibitors | hit rate 15% among 420,000 | AID 686978, 2013; note: % is set by controls: 0 for no effect and ±100 for the full control effect; nearly all actives have a fitted effect of over 55% in size
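No-CPT arm: Tdp1-/-;hTDP1 DT40 cells (400/well) plus compounds, incubated ≥48 hr at 37 °C. Readout CellTiter-Glo luminescence.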
TDP1 inh = qHTS Assay for Inhibitors of Tyrosyl-DNA Phosphodiesterase (TDP1); Tyrosyl-DNA phosphodiesterase 1 (Homo sapiens), Q9NUW8; recombinant TDP1, AlphaScreen DNA substrate cleavage; Potency, µM (doses to about 130 µM), for inactives: at the top dose activity change, negative = inhibition, most hits filed as inhibitors; hit rate 0.28% among 350,000; AID 485290, 2010; note: % is set by controls: 0 for no effect and ±100 for the full control effect; nearly all actives have a fitted effect of over 40% in size
Target sequence (Q9NUW8 whole entry, looked up): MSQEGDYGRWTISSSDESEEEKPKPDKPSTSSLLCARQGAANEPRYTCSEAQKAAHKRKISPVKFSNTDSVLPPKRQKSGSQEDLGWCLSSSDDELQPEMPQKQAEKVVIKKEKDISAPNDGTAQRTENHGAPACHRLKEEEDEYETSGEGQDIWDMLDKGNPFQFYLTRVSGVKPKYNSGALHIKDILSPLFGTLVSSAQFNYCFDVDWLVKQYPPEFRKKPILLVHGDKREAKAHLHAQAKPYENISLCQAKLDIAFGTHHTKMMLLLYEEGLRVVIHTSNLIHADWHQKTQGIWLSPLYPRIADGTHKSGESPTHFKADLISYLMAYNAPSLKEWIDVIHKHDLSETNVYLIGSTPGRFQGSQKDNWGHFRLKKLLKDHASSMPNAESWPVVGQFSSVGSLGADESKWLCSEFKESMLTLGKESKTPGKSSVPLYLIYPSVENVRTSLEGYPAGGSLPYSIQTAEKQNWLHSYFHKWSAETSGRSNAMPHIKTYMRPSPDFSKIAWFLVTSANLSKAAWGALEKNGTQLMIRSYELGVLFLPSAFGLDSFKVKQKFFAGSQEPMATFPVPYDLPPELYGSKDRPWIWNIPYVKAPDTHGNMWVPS
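AlphaScreen read-out: signal falls as enzyme removes the 3' tyrosine-FITC from a 5'-biotinylated DNA oligo (15 nM, 5 min, RT). Enzyme was E. coli-made recombinant Tdp1 at 1 nM, exposed to compound for 15 min beforehand; beads 10 ug/ml, 10 min.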
Numbers without * were called inactive; ? = inconclusive; / = no result given; [ ] = remark or other dose. Unless noted, calls come from the whole dose curve; as a rule, active = well fitted curve in the direction sought with a large enough effect; inconclusive = small, poorly fitted or top-dose-only effect, or another doubt; inactive = no such curve, though single readings can be large; an effect the other way counts as inactive or inconclusive. Potency is the fitted concentration of half-maximal effect.

SMILES | ClpP mod | TDP1 cell CPT | DT40 TDP1 no CPT | TDP1 inh
CCn1c(=O)c2cc(C(=O)NCCCN3CCN(C)CC3)sc2c2ccccc21 | 4% | 16µM* | ? | 1%
Nc1ncnc2nc(SCCOc3ccc(Cl)cc3)[nH]c12 | -1% | -9% | -17% | 3%
CC(NC(=O)[C@H](C)N1C(=O)N2CCc3c([nH]c4ccccc34)[C@@]2(C)C1=O)c1ccccc1 (stereo not given in full) | 0% | 16µM* | ? | /
CCC(=O)NC(c1cccs1)c1ccc2cccnc2c1O (stereo not given) | 2% | 2.9µM* | 4.6µM* | 2%
COc1ccccc1NS(=O)(=O)c1ccc2ccccc2c1 | 1% | -19% | -3% | /
COC(=O)c1ccc(O)cc1 | 1% | 14% | 3% | 5%
Cc1ccc(C)c2[nH]c(=O)c(CCNC(=O)c3cc4ccccc4o3)cc12 | ? | 18µM* | 21µM* | 2%
COc1ccc(NS(=O)(=O)c2ccc(NC(=O)N3CCCC3)cc2)cc1 | -12% | -9% | -24% | 3%
O=C(Oc1ccnc2cc(Cl)ccc12)N1CCCCCC1 | 2% | ? | 23µM* | 2%
Oc1cccc(/C=N/Nc2cc(N3CCOCC3)nc(N3CCOCC3)n2)c1 | -3% | 16µM* | 15µM* | 6%
COc1cccc(N2CCN(C(=O)c3ccc(CS(=O)Cc4ccc(Cl)cc4)o3)CC2)c1 (stereo not given) | 1% | ? | 18µM* | 5%
CCC(=O)N1c2ccccc2[C@@H](N(C(C)=O)c2ccccc2)C[C@H]1C | 1% | -24% | -24% | 10%
Cc1cc(C)c(NC(=O)CNC(=O)c2ccccc2OCc2c(C)noc2C)c(C)c1 | 1% | -22% | -26% | -3%[0.505 µM]
O=C(/C=C/c1ccc([N+](=O)[O-])s1)N1CCCCC1 | / | ? | 12µM* | 2%
CCCC(=O)N(c1ccc2oc(C)c(C(C)=O)c2c1)S(=O)(=O)c1ccc(C)cc1 | -3% | / | / | -2%
O=C(c1cccc(Cl)c1)C1CCCN(C(=O)c2ccc3c(c2)OCO3)C1 (stereo not given) | 0% | ? | ? | 5%
CN(C)Cc1c(OC(=O)c2ccc(N)cc2)ccc2ccccc12 | / | -8% | -27% | /
COc1ccc(C2CC(=O)c3cc(-c4nc(-c5cccc([N+](=O)[O-])c5)cs4)c(=O)n(-c4cccc(C)c4)c3C2)cc1 (stereo not given) | 0% | 0% | -4% | 5%
COc1ccc2[nH]c(=O)c(CN(C(=O)c3cccnc3)c3ccccc3)cc2c1 | ? | -20% | -26% | 0%
O=C(O)C1CC(O)CN1C(=O)c1ccco1 (stereo not given) | -1% | 1% | -2% | -3%
CCCC(=O)N1CCCC1(C)C(=O)NCc1ccc(F)cc1Cl (stereo not given) | 1% | 8% | 1% | /
Cc1cc(C)c2cc(CN(Cc3ccco3)C(=S)NCC3CCCO3)c(=O)[nH]c2c1 (stereo not given) | -4% | 18µM* | 16µM* | 6%
COc1ccc(Cl)cc1NC(=O)CCCS(=O)(=O)c1nc(-c2ccc(OC)c(OC)c2)cc(C(F)(F)F)n1 | 5% | 1.5µM* | 2.1µM* | 3%
CCCc1cc(=O)oc2c(C)c(OCC(=O)NCCCN3CCOCC3)ccc12 | 4% | 0% | -3% | 6%
CC(/C=N/NC(=O)Cc1cccs1)=C\c1ccco1 | 0% | ? | ? | 3%
Cc1cc2ccccc2n1CCNC(=O)C1CC1 | 4% | 15µM* | -21% | /
Fc1ccc(-c2c[nH]c(=S)n2Cc2ccccc2)cc1 | -3% | 21µM* | ? | 9%
COC(=O)/C=C1\N/C(=N/c2nc(C)c3cc(OC)ccc3n2)NC1=O | -1% | 12µM* | 9.2µM* | /
CN(CCc1ccccc1)C(=O)c1ccc(NC(=O)Cc2ccc(NC(=O)C3CCCN(C(=O)C4CCCCC4)C3)cc2)cc1 (stereo not given) | 2% | ? | ? | /

Assay outcomes: PubChem, National Center for Advancing Translational Sciences (NCATS)
